Test results published in the supplement of paper PMC3334620.
In all, about 33,000 sequences were measured (“E-score (-0.5 to 0.5)”: median about -0.012, highest 2% from about 0.29 on). This is one part of a sample in which the highest values are shown more often than they occur.

What follows are sequences tested against T1, Ybr033w (UniProt P38073) (assay: PBM E-score (8-mer binding enrichment) (E-score (-0.5 to 0.5)); higher = stronger / more preferred TF binding). Details: protein concentration: 200 nM; construct: GST-full length.
T1 sequence: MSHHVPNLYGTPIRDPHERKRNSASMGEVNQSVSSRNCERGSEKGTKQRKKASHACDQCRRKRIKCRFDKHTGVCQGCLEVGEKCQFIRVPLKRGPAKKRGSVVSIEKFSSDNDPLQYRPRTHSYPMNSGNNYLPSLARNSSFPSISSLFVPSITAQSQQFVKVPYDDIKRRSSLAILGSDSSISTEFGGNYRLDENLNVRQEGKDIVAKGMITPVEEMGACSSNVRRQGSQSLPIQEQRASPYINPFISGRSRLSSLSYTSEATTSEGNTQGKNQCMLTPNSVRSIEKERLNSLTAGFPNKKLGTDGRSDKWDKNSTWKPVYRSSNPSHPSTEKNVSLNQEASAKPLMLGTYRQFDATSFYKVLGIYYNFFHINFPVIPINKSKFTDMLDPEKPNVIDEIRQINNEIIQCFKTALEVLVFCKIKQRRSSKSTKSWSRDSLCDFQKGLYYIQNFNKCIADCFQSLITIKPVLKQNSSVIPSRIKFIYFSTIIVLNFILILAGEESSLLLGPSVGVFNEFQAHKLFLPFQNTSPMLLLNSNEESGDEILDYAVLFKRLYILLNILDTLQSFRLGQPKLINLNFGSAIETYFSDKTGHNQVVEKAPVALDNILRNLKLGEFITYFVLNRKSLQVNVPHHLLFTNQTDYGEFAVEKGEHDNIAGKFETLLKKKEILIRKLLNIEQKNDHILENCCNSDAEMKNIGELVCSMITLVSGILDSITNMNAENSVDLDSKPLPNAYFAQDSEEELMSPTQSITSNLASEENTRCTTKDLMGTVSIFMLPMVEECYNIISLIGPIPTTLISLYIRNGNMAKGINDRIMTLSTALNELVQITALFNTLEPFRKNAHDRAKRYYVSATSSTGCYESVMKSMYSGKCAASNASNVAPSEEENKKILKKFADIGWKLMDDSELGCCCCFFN
Method: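 Universal 'all 10-mer' protein binding microarrays (Agilent AMADID 015681) probed with GST-tagged S. cerevisiae TFs (full-length or DBD) made by in vitro transcription/translation (PURExpress), about 100-200 nM. Bound TF was detected with fluorescent anti-GST. Each ungapped 8-mer (which stands for itself and its reverse complement) is scored by the PBM enrichment score (E-score), a modified Wilcoxon-Mann-Whitney statistic from -0.5 to +0.5, computed with the Universal PBM Analysis Suite. Scale: above 0.35 generally sequence-specific binding.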
In the case of ATAAAATC, the “PBM E-score” value is reported as 0.226.
In the case of TCAAATAA, the “PBM E-score” value is reported as 0.202.
With ACTTTATC the “PBM E-score” value was 0.277.
CTGTTGTC was tested, and the “PBM E-score” value was -0.0159.
AGTGGTCA was tested, and the “PBM E-score” value was -0.103.
For ATTAATCG, the “PBM E-score” value was 0.166.
AGTATACA was tested, and the “PBM E-score” value was 0.185.
With TCAGAGCA the “PBM E-score” value was -0.114.
AATATCAC was tested, and the “PBM E-score” value was 0.239.
With ATCATTAA the “PBM E-score” value was 0.313.
In the case of ACTAATAC, the “PBM E-score” value is reported as 0.228.
In the case of TATTACGA, the “PBM E-score” value is reported as 0.297.
For ATAAACAC, the “PBM E-score” value was 0.241.
With CTGCTCTC the “PBM E-score” value was -0.153.
In the case of CGGGTAGA, the “PBM E-score” value is reported as -0.0322.
For ACTGACGA, the “PBM E-score” value was -0.0835.
With TAAAAATA the “PBM E-score” value was 0.285.
In the case of CCACTTCA, the “PBM E-score” value is reported as -0.0798.
In the case of CAATATTC, the “PBM E-score” value is reported as 0.219.
In the case of GACCAGGC, the “PBM E-score” value is reported as -0.164.
ATAACAAG was tested, and the “PBM E-score” value was 0.191.
In the case of AATAGTCC, the “PBM E-score” value is reported as -0.0436.
ACCATCAT was tested, and the “PBM E-score” value was 0.0599.
With AGTATTCA the “PBM E-score” value was 0.142.
For ATAAAATA, the “PBM E-score” value was 0.344.
With CATTTCAA the “PBM E-score” value was 0.242.
ATTTCCTC was tested, and the “PBM E-score” value was 0.176.
In the case of AACGGTGT, the “PBM E-score” value is reported as -0.113.
With AAAAGTTA the “PBM E-score” value was 0.288.
GGAACACA was tested, and the “PBM E-score” value was 0.149.
CATTTCTC was tested, and the “PBM E-score” value was 0.176.
AGCTGGTA was tested, and the “PBM E-score” value was -0.142.
In the case of CCGGATAC, the “PBM E-score” value is reported as -0.0612.
With ACTAAATA the “PBM E-score” value was 0.322.
In the case of AGGAAAAG, the “PBM E-score” value is reported as 0.038.
For TCTCTGCA, the “PBM E-score” value was -0.162.
With GACACTAC the “PBM E-score” value was -0.0871.
With ATTTTCAG the “PBM E-score” value was 0.148.
CCGACACG was tested, and the “PBM E-score” value was -0.213.
CATAAATC was tested, and the “PBM E-score” value was 0.146.
ATAATTAC was tested, and the “PBM E-score” value was 0.353.
In the case of ATTTGTTC, the “PBM E-score” value is reported as 0.44.
In the case of CACCAGTC, the “PBM E-score” value is reported as -0.196.
With ATTTTCCA the “PBM E-score” value was 0.361.
AATTTATC was tested, and the “PBM E-score” value was 0.398.
With CGGATTAG the “PBM E-score” value was -0.0597.
In the case of CAGTGATA, the “PBM E-score” value is reported as 0.0511.
ATTATCCC was tested, and the “PBM E-score” value was 0.321.
With AATCCAAG the “PBM E-score” value was 0.228.
AGAGTAAT was tested, and the “PBM E-score” value was 0.313.
In the case of AACAGTAA, the “PBM E-score” value is reported as 0.173.
In the case of GAATAACA, the “PBM E-score” value is reported as 0.367.
In the case of AGAATATA, the “PBM E-score” value is reported as 0.134.
In the case of AAATGATT, the “PBM E-score” value is reported as 0.273.
With ACACCTGA the “PBM E-score” value was -0.0619.
For AAAATATC, the “PBM E-score” value was 0.304.
With CTGAGACC the “PBM E-score” value was -0.291.
For AAAATCAG, the “PBM E-score” value was 0.188.
For CGGACACA, the “PBM E-score” value was -0.152.
With ATTAATCA the “PBM E-score” value was 0.26.
CTTCGCCC was tested, and the “PBM E-score” value was -0.143.
With AAATATGG the “PBM E-score” value was 0.12.
For TGACTAAA, the “PBM E-score” value was 0.0305.
CTATATAA was tested, and the “PBM E-score” value was 0.152.
For AATTTCGA, the “PBM E-score” value was 0.0715.
In the case of AGTAATTG, the “PBM E-score” value is reported as 0.129.
In the case of AATTATAA, the “PBM E-score” value is reported as 0.253.
ACCCCCTG was tested, and the “PBM E-score” value was -0.454.
With ACCTTGAA the “PBM E-score” value was 0.102.
With CTCAATAA the “PBM E-score” value was 0.12.
With ACAAGAAA the “PBM E-score” value was 0.206.
CTGGAATC was tested, and the “PBM E-score” value was -0.00413.
With AAATTACC the “PBM E-score” value was 0.164.
In the case of CTTAATAA, the “PBM E-score” value is reported as 0.182.
With GAAATCTC the “PBM E-score” value was -0.0338.
For ACTTATAG, the “PBM E-score” value was 0.0878.
In the case of ATACCATG, the “PBM E-score” value is reported as -0.0754.
With GTAGGACA the “PBM E-score” value was 0.012.
In the case of CATCCTGC, the “PBM E-score” value is reported as -0.163.
In the case of CGATGCGC, the “PBM E-score” value is reported as 0.0464.
For AAATATCG, the “PBM E-score” value was 0.247.
In the case of CGGAATAC, the “PBM E-score” value is reported as 0.186.
For AAATAACT, the “PBM E-score” value was 0.294.
With AGAATAAA the “PBM E-score” value was 0.312.
CGAGAGAC was tested, and the “PBM E-score” value was -0.188.
In the case of GAATATTC, the “PBM E-score” value is reported as 0.344.
